{"source": "ChEMBL document CHEMBL1961873", "about": "“Compounds: GSK PKIS; Assays: Nanosyn kinase panel” (2012)"}
{"biological_target": "T1, NUAK family SNF1-like kinase 1 (Homo sapiens) (UniProt O60285)", "T1 sequence (whole entry)": "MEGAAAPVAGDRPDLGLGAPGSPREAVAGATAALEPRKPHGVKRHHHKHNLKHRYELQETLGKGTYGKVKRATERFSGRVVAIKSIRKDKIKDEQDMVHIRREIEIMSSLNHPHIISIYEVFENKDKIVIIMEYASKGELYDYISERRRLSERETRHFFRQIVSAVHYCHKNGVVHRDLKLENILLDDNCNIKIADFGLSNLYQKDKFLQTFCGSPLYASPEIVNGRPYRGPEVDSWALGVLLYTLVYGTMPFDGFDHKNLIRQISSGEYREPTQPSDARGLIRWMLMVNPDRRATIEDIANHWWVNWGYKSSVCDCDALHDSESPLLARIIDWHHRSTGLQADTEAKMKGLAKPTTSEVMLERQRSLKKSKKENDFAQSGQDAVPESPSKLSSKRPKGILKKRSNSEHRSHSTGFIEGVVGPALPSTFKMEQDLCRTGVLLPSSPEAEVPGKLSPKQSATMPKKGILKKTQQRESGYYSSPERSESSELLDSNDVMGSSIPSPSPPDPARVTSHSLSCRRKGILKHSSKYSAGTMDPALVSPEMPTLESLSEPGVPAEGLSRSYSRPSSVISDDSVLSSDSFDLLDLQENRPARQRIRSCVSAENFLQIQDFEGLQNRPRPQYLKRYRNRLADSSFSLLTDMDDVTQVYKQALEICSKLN", "settings": "at 0.1 µM", "units": {"inhibition": "%"}}
{"smiles": "COc1cc2ncn(-c3cc(O[C@H](C)c4ccccc4Cl)c(C(N)=O)s3)c2cc1OC", "inhibition": 24}
{"smiles": "NC(=O)c1ccc(-c2nc(-c3ccccn3)c(-c3ccc4c(c3)OCO4)[nH]2)cc1", "inhibition": 0.4}
{"smiles": "Cn1cc(C=C2C(=O)Nc3cccnc32)c2ccccc21", "inhibition": 8.91}
{"smiles": "COc1cc2ncn(-c3cc(OCc4ccccc4C(F)(F)F)c(C(N)=O)s3)c2cc1OC", "inhibition": 21.7}
{"smiles": "O=C1Nc2ccc(C(=O)c3ccco3)cc2C1=Cc1cc(Cl)c(O)c(Cl)c1", "inhibition": 2.94}
{"smiles": "COc1ccc(-c2nn3ncccc3c2-c2ccnc(Nc3ccc(Cl)c(C(F)(F)F)c3)n2)cc1", "inhibition": -1.07}
{"smiles": "CS(=O)(=O)Nc1ccc(N/C=C2\\C(=O)Nc3ccccc32)cc1", "inhibition": 12.6}
{"smiles": "Fc1cccc(COc2ccc(Nc3ncnc4sc(-c5cccs5)cc34)cc2Cl)c1", "inhibition": 4.02}
{"smiles": "CCN1CCC(CC(=O)Nc2n[nH]c3nc(-c4cccs4)c(Br)cc23)CC1", "inhibition": -2.53}
{"smiles": "O=C1NC(=O)C(c2ccccc2Cl)=C1Nc1cccc(O)c1", "inhibition": 0.82}
{"smiles": "CCn1c(-c2nonc2N)nc2cncc(C(=O)N3CCNCC3)c21", "inhibition": -0.04}
{"smiles": "CN1CCC(C(=O)Nc2n[nH]c3nnc(-c4ccccc4)cc23)CC1", "inhibition": 1.18}
{"smiles": "CS(=O)(=O)CCN(CC#N)Cc1ccc(-c2ccc3ncnc(Nc4ccc(OCc5cccc(F)c5)c(Cl)c4)c3c2)o1", "inhibition": 0.1}
{"smiles": "COc1ccc(-c2coc3ncnc(N)c23)cc1", "inhibition": 3.47}
{"smiles": "Cc1ccc(NC(=O)c2ccnc(N3CCCC3)c2)cc1-c1ccc(C(=O)NCC2CC2)cc1", "inhibition": 5.1}
{"smiles": "CCn1c(-c2nonc2N)nc2c(C#CC(C)(C)O)nc(CN3CCCC3)cc21", "inhibition": -8.68}
{"smiles": "CCn1c(-c2nonc2N)nc2c(N3CCCC3)nccc21", "inhibition": 4.51}
{"smiles": "[O-][S+]1CCN(Cc2ccc(-c3ccc4ncnc(Nc5ccc(OCc6ccccc6)c(F)c5)c4c3)o2)CC1", "inhibition": 1.72}
{"smiles": "CCCN1CCC=C(c2ccc(Nc3nc(Nc4ccccc4C(N)=O)c4cc[nH]c4n3)c(C)c2)C1", "inhibition": 48.4}
{"smiles": "CC1=C(C(=O)Nc2ccc3[nH]ncc3c2)C(c2ccc(F)cc2)NC(=O)N1", "note": "(centres undefined)", "inhibition": 4.1}
{"smiles": "COc1cccc(-n2ncc3c(N/N=C/c4cccc(F)c4)ncnc32)c1", "inhibition": 3.92}
{"smiles": "Cc1ccc(C(=O)NC2CCCCC2)cc1-c1ccc(C(=O)NCC2CC2)cc1", "inhibition": 2.83}
{"smiles": "Nc1ncnc2occ(-c3ccc(NC(=O)Nc4cc(C(F)(F)F)cc(C(F)(F)F)c4)cc3)c12", "inhibition": 1.19}
{"smiles": "CC(C)=Cc1cccc2c1/C(=N/Nc1ccc(S(N)(=O)=O)cc1)C(=O)N2", "inhibition": 80.3}
{"smiles": "CC1=C(C(=O)Nc2ccc3[nH]ncc3c2)C(c2ccc3ccccc3c2)CC(=O)N1", "note": "(centres undefined)", "inhibition": 7.78}
{"smiles": "COc1ccc(-c2ccncc2)cc1C(N)=O", "inhibition": 1.88}
{"smiles": "COc1cc2ncn(-c3cc(OCc4ccccc4Cl)c(C(N)=O)s3)c2cc1OC", "inhibition": 14.3}
{"smiles": "CCn1c(-c2nonc2N)nc2cnc(Oc3cccc(NC(=O)c4ccc(OCCN5CCOCC5)cc4)c3)cc21", "inhibition": 5.2}
{"smiles": "CN(C)c1cc2c(Nc3ccc4nc(Cc5ccccc5)[nH]c4c3)ncnc2cn1", "inhibition": 0.74}
{"smiles": "N#Cc1c(NC(=O)c2cccc3ccccc23)sc2c1CCCC2", "inhibition": 1.58}
{"smiles": "Cc1cccc(-c2n[nH]cc2-c2ccc3ncccc3n2)n1", "inhibition": 0.78}
{"smiles": "NS(=O)(=O)c1cccc(-c2ccc3c(NC(=O)C4CC4)n[nH]c3c2)c1", "inhibition": 0.7}
{"smiles": "O=C1NC(=O)C(c2cccc(Cl)c2)=C1Nc1ccc(O)c(Cl)c1", "inhibition": 8.01}
{"biological_target": "T1, NUAK family SNF1-like kinase 1 (Homo sapiens)", "settings": "at 1 µM", "units": {"inhibition": "%"}}
{"smiles": "COc1cc2ncn(-c3cc(O[C@H](C)c4ccccc4Cl)c(C(N)=O)s3)c2cc1OC", "inhibition": 71.8}
{"smiles": "NC(=O)c1ccc(-c2nc(-c3ccccn3)c(-c3ccc4c(c3)OCO4)[nH]2)cc1", "inhibition": 1.15}
{"smiles": "Cn1cc(C=C2C(=O)Nc3cccnc32)c2ccccc21", "inhibition": 44.5}
{"smiles": "CNC(=O)c1cncc(/C=C/c2c(Cl)cccc2Cl)c1", "inhibition": 7.27}
{"smiles": "COc1cc2ncn(-c3cc(OCc4ccccc4C(F)(F)F)c(C(N)=O)s3)c2cc1OC", "inhibition": 65.5}
{"smiles": "O=C1Nc2ccc(C(=O)c3ccco3)cc2C1=Cc1cc(Cl)c(O)c(Cl)c1", "inhibition": 10.8}
{"smiles": "COc1ccc(-c2nn3ncccc3c2-c2ccnc(Nc3ccc(Cl)c(C(F)(F)F)c3)n2)cc1", "inhibition": -2.34}
{"smiles": "CS(=O)(=O)Nc1ccc(N/C=C2\\C(=O)Nc3ccccc32)cc1", "inhibition": 43.9}
{"smiles": "Fc1cccc(COc2ccc(Nc3ncnc4sc(-c5cccs5)cc34)cc2Cl)c1", "inhibition": 7.65}
{"smiles": "CCN1CCC(CC(=O)Nc2n[nH]c3nc(-c4cccs4)c(Br)cc23)CC1", "inhibition": 9.14}
{"smiles": "O=C1NC(=O)C(c2ccccc2Cl)=C1Nc1cccc(O)c1", "inhibition": 12.4}
{"smiles": "CCn1c(-c2nonc2N)nc2cncc(C(=O)N3CCNCC3)c21", "inhibition": 2.51}
{"smiles": "CN1CCC(C(=O)Nc2n[nH]c3nnc(-c4ccccc4)cc23)CC1", "inhibition": 3.89}
{"smiles": "CS(=O)(=O)CCN(CC#N)Cc1ccc(-c2ccc3ncnc(Nc4ccc(OCc5cccc(F)c5)c(Cl)c4)c3c2)o1", "inhibition": 1.9}
{"smiles": "COc1ccc(-c2coc3ncnc(N)c23)cc1", "inhibition": 1.24}
{"smiles": "CCn1c(-c2nonc2N)nc2c(C#CC(C)(C)O)nc(CN3CCCC3)cc21", "inhibition": 2.69}
{"smiles": "CCn1c(-c2nonc2N)nc2c(N3CCCC3)nccc21", "inhibition": 0.95}
{"smiles": "[O-][S+]1CCN(Cc2ccc(-c3ccc4ncnc(Nc5ccc(OCc6ccccc6)c(F)c5)c4c3)o2)CC1", "inhibition": 2.16}
{"smiles": "CCCN1CCC=C(c2ccc(Nc3nc(Nc4ccccc4C(N)=O)c4cc[nH]c4n3)c(C)c2)C1", "inhibition": 69.8}
{"smiles": "CC1=C(C(=O)Nc2ccc3[nH]ncc3c2)C(c2ccc(F)cc2)NC(=O)N1", "note": "(centres undefined)", "inhibition": 11.3}
{"smiles": "Cc1ccc(C(=O)NC2CCCCC2)cc1-c1ccc(C(=O)NCC2CC2)cc1", "inhibition": 2.62}
{"smiles": "Nc1ncnc2occ(-c3ccc(NC(=O)Nc4cc(C(F)(F)F)cc(C(F)(F)F)c4)cc3)c12", "inhibition": 2.22}
{"smiles": "CC(C)=Cc1cccc2c1/C(=N/Nc1ccc(S(N)(=O)=O)cc1)C(=O)N2", "inhibition": 87.3}
{"smiles": "CC1=C(C(=O)Nc2ccc3[nH]ncc3c2)C(c2ccc3ccccc3c2)CC(=O)N1", "note": "(centres undefined)", "inhibition": 43.5}
{"smiles": "COc1ccc(-c2ccncc2)cc1C(N)=O", "inhibition": 5.44}
{"smiles": "COc1cc2ncn(-c3cc(OCc4ccccc4Cl)c(C(N)=O)s3)c2cc1OC", "inhibition": 58.6}
{"smiles": "CCn1c(-c2nonc2N)nc2cnc(Oc3cccc(NC(=O)c4ccc(OCCN5CCOCC5)cc4)c3)cc21", "inhibition": 26.9}
{"smiles": "CN(C)c1cc2c(Nc3ccc4nc(Cc5ccccc5)[nH]c4c3)ncnc2cn1", "inhibition": 1.76}
{"smiles": "Cc1cccc(-c2n[nH]cc2-c2ccc3ncccc3n2)n1", "inhibition": 4.74}
{"smiles": "NS(=O)(=O)c1cccc(-c2ccc3c(NC(=O)C4CC4)n[nH]c3c2)c1", "inhibition": 1.95}
{"smiles": "O=C1NC(=O)C(c2cccc(Cl)c2)=C1Nc1ccc(O)c(Cl)c1", "inhibition": 48.3}
